The values below come from PubChem BioAssay.

Molecules are shown by their SMILES. Active and inactive are the calls of the source.

Assay [1] is described as follows: optical density shifts of acrAB sulA E. coli – strain DRC41, OD650, 48 h, E. coli filamentation inducer project, primary screen (AID 1152).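 Note: E. coli MC1000 strain DRC41 lacking acrAB efflux pump and sulA.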 To be noted: higher = more signal, called active from +8 up or from −8 down.
Assay [2] is described as follows: probe aLefty1 binding on compound microarray – biochemical, small-molecule microarray, 635/667 nm fluorescence, primary screen (AID 1153).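 Note: score merges spot fluorescence with signal-to-noise ratio from the scanned slide images.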 The settings on record: higher = more signal.
A short description of assay [3]: plasmodial surface anion channel blockers, osmotic lysis – cell-based, P. falciparum Indochina, OD700, 1 h, primary screen (AID 1154). The settings on record: P. falciparum Indochina infected RBC osmotic lysis, higher = more signal, called active from +8 up or from −8 down.
Assay [4] is described as follows: plasmodial surface anion channel blockers, osmotic lysis – cell-based, P. falciparum Indochina, OD700, 2 h, primary screen (AID 1155).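 Note: lysis reports solute entry through the parasite surface anion channel PSAC.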 To be noted: P. falciparum Indochina infected erythrocytes, higher = more signal, called active from +8 up or from −8 down.
A short description of assay [5]: changes in parasitized red cell lysis, either direction – P. falciparum Indochina, OD700, 3 h, PSAC antagonist project, primary screen (AID 1156). The settings on record: P. falciparum-infected erythrocytes, osmotic lysis, higher = more signal, called active from +8 up or from −8 down.
The nature of assay [6]: plasmodial surface anion channel blockers, osmotic lysis – cell-based, P. falciparum Indochina, OD700, 18 h, primary screen (AID 1157). The settings on record: P. falciparum Indochina infected erythrocytes, osmotic lysis OD700, 18 h; higher = more signal, called active from +8 up or from −8 down.
The nature of assay [7]: S6 kinase pathway phospho-S6 level changes – cell-based, A549, cytoblot, luminescence, serum-stimulated, primary screen (AID 1158).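 Note: serum-stimulated A549 lung adenocarcinoma cells; signal is phosphorylated S6 detected by cytoblot immunostaining with HRP secondary.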 To be noted: 5 h, higher = more signal.
Assay [8] addresses NADPH oxidase 2 (Homo sapiens) (UniProt P04839). Nature of the assay: compounds shifting NOX2 Amplex Red fluorescence – cell-based, HEK293-NOX2, PMA-stimulated, NOX inhibitor project, primary screen (AID 1159). Note: test concentration not given here. The settings on record: 45 min, higher = more signal, called active from +8 up or from −8 down.
Assay [9] deals with NADPH oxidase 4 (Homo sapiens) (UniProt Q9NPH5). Kind of assay: compounds shifting NOX4 Amplex Red fluorescence – cell-based, HEK293-NOX4, tetracycline-induced, NOX inhibitor project, primary screen (AID 1160). The settings on record: HEK293-NOX4, Amplex Red H2O2 fluorescence, 45 min; higher = more signal, called active from +8 up or from −8 down.
The target in assay [10] is NADPH oxidase 5 (Homo sapiens) (UniProt Q96PH1). Kind of assay: compounds shifting NOX5 Amplex Red fluorescence – cell-based, HEK293-NOX5, NOX inhibitor project, primary screen (AID 1161). To be noted: HEK293-NOX5, ionomycin, 45 min, higher = more signal.
Sequence of NADPH oxidase 5 (Homo sapiens) (Q96PH1 whole entry, looked up): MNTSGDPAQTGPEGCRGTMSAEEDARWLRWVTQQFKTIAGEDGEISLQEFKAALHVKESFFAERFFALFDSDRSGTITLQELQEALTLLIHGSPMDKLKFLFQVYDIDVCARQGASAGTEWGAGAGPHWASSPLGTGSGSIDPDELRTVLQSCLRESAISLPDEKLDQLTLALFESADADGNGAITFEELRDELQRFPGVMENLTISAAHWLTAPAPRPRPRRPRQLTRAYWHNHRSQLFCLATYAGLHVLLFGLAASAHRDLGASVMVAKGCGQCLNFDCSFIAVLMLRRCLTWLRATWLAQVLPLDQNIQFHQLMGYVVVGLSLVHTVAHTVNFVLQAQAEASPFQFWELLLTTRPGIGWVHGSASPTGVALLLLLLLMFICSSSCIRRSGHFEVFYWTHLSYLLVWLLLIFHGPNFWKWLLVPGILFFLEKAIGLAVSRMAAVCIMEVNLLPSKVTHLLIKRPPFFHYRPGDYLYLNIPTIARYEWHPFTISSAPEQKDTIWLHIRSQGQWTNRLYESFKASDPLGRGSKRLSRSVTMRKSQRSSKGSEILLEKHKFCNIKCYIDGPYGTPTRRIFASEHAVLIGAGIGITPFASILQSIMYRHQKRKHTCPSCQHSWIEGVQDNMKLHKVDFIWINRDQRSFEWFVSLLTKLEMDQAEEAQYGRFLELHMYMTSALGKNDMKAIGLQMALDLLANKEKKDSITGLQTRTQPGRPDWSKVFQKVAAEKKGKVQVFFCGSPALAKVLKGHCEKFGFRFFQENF

Sequence of NADPH oxidase 2 (Homo sapiens) (P04839 whole entry, looked up): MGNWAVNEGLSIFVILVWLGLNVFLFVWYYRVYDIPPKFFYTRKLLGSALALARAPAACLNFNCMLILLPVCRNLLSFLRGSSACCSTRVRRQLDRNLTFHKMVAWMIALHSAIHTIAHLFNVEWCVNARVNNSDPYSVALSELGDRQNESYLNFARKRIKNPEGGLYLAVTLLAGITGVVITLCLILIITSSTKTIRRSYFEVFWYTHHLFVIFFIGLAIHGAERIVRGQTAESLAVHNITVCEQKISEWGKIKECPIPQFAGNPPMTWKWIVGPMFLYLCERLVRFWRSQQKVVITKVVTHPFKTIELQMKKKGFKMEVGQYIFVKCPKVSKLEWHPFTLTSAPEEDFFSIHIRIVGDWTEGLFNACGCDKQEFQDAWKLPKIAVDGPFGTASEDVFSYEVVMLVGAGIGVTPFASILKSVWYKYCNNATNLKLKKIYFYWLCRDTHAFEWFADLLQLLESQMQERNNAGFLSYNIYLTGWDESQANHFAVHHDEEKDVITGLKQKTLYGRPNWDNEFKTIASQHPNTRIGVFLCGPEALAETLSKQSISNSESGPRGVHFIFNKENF
Sequence of NADPH oxidase 4 (Homo sapiens) (Q9NPH5 whole entry, looked up): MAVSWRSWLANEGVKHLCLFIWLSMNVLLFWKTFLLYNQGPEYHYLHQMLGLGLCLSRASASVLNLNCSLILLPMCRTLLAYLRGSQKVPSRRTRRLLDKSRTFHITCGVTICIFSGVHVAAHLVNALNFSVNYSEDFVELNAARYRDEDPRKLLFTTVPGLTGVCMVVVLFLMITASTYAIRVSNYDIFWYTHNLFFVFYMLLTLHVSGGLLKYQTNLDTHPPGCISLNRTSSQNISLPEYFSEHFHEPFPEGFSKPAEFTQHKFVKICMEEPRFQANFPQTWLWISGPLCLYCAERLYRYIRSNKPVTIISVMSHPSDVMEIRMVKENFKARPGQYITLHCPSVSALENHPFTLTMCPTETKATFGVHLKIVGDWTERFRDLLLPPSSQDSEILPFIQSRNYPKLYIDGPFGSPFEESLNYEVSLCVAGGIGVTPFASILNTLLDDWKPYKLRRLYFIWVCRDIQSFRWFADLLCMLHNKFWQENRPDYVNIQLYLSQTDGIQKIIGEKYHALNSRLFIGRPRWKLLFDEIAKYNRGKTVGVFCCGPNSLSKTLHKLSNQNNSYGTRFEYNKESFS

Turning to `O=C1OCC=C[C@H]2OC34C=CCN(c5ccc6ccccc6c5)C(=O)[C@H]3N(CCCCCO)C(=O)[C@@H]4[C@@H]12` (stereo not given in full), the z-score is -0.186 (inactive) in assay [1]; 2.04 (inactive) in assay [3]; 0.132 (inactive) in assay [4]; 1 (inactive) in [5]; 0.162 (inactive) in [6]; -0.798 in [7]. In addition, the z-score in assay [8] was 1.57 (inactive); in assay [9], 0.056 (inactive); in assay [10] it was 2.93. Also, the composite z-score in [2] came to 0.407.

In the case of `COc1ccc(C#Cc2ccc3c(c2)[C@]2(C(=O)N3)[C@H](C(=O)N3CCCCCCC3)[C@H]3C(=O)O[C@H](c4ccccc4)[C@H](c4ccccc4)N3[C@@H]2c2ccc(O)cc2)cc1`, the z-score in [1] was -0.821 (inactive); in assay [3], 0.445 (inactive); in [4] it was 0.391 (inactive); in assay [5] it was -0.562 (inactive); in assay [6], 0.271 (inactive); in assay [7], -0.0624. For the same molecule, the z-score in assay [8] was 0.697 (inactive); in assay [9] it was 0.174 (inactive); in assay [10] it was 0.00156. In assay [2], this molecule showed a composite z-score of 2.04.

In the case of `COCCOC(=O)N1C(=O)[C@@]2(c3cc(C#Cc4ccc(OC)cc4)ccc31)[C@H](c1ccc(OCCO)cc1)N1[C@H](c3ccccc3)[C@H](c3ccccc3)OC(=O)[C@H]1[C@@H]2C(=O)Nc1nc2ccccc2s1`, the z-score is 0.905 (inactive) in assay [1]; 4.12 (inactive) in [3]; 2.5 (inactive) in [4]; -0.16 (inactive) in assay [5]; 2.13 (inactive) in [6]; 0.0972 in assay [7]. Further, the z-score was 1.29 (inactive) in assay [8], 0.402 (inactive) in assay [9] and 0.944 in assay [10]. The composite z-score in [2] was determined as 0.101.

For the molecule `Cc1ccc([C@H]2C(C(=O)O)=C[C@@H](C(C)(C)C)N2S(=O)(=O)c2ccc(C)cc2)cc1`, the z-score in [1] was -1.18 (inactive); in assay [3], 0.212 (inactive); in assay [4], 0.934 (inactive); in assay [5], -0.627 (inactive); in assay [6] it was 0.585 (inactive); in assay [7], -0.213. For the same molecule, the z-score is 0.96 (inactive) in assay [8], -2.84 (inactive) in [9] and -0.357 in [10]. Moreover, the composite z-score in assay [2] worked out at 0.141.

In the case of `CO[C@H]1O[C@H](CO)[C@@H](OC(=O)Nc2ccc(C#N)cc2)[C@@H]2OC(=O)[C@H](Cc3cccc(Br)c3)C/C=C/C[C@@H](Cc3cccc(Br)c3)C(=O)O[C@@H]12`, the z-score in assay [1] is 0.766 (inactive); in assay [3], 1.52 (inactive); in assay [4], -0.178 (inactive); in assay [5] it was 0.842 (inactive); in assay [6], 0.558 (inactive); in assay [7], -0.257. For the same molecule, the z-score in assay [8] is -1.59 (inactive); in [9], 0.311 (inactive); in [10], -0.214. The same molecule yielded a composite z-score in assay [2] of 0.941.

Turning to `[N-]=[N+]=Nc1ccccc1C[C@]1(C(=O)O)N=C(c2ccc(OCCCO)cc2)O[C@H]1c1ccccc1`, the z-score in assay [1] is 0.174 (inactive); in assay [3], 18.4 (active); in [4] it was 2.83 (inactive); in [5], 1.35 (inactive); in assay [6], 0.589 (inactive); in assay [7], -0.138. The z-score in assay [8] was 0.22 (inactive); in assay [9], 0.818 (inactive); in assay [10], 0.857. Also, the composite z-score in assay [2] is -0.007.

Turning to `CCOC(=O)C1=C[C@@H](C(C)(C)C)N(S(=O)(=O)c2ccc(C)cc2)[C@H]1c1ccc(C)cc1`, the z-score is -1.92 (inactive) in assay [1]; 0.302 (inactive) in [3]; 0.54 (inactive) in assay [4]; 0.0464 (inactive) in assay [5]; -0.0532 (inactive) in assay [6]; -0.53 in assay [7]. The z-score in assay [8] is -0.875 (inactive); in assay [9] it was -0.25 (inactive); in assay [10] it was 0.251. The molecule also returned a composite z-score in assay [2] of 0.121.

Take `CC(C)[C@H]1NC(=O)[C@@]23C(=O)N[C@@H](Cc4ccccc4)C2[C@H](C)[C@@]2(C)O[C@H]2C3/C=C/CCC/C=C/CNC(=O)[C@H](Cc2ccccc2)NC1=O` (stereo not given in full): the z-score in [1] was -0.246 (inactive); in assay [3] it was 1.18 (inactive); in assay [4], 0.581 (inactive); in [5] it was 0.81 (inactive); in assay [6], 0.182 (inactive); in assay [7] it was 0.352. Also, the z-score in assay [8] is 1.46 (inactive); in assay [9] it was 0.525 (inactive); in assay [10], 0.896. The molecule also showed a composite z-score in assay [2] of 0.0582.

With `COCCOC(=O)N1C(=O)[C@@]2(c3cc(C#CCC(C(=O)OC)C(=O)OC)ccc31)[C@H](C(=O)NC[C@H](O)c1ccccc1)[C@H]1C(=O)O[C@H](c3ccccc3)[C@H](c3ccccc3)N1[C@@H]2c1ccc(O)cc1`, the z-score in [1] was -0.128 (inactive); in [3], 2.35 (inactive); in assay [4], -0.27 (inactive); in [5], 0.283 (inactive); in assay [6], 0.27 (inactive); in assay [7], 0.0648. The values for the z-score in assay [8], in [9] and in assay [10] were 1.71 (inactive), 1.01 (inactive) and 1.84, respectively. This molecule also came in with a composite z-score in assay [2] of 0.0977.

Regarding `C=CCC(OC(C)=O)[C@@H]1[C@@H](N(Cc2ccc(-c3cccc(C(F)(F)F)c3)o2)C(=O)c2cccc3ccccc23)c2cc(OCCCO)ccc2N1C(=O)Cc1ccc(OC)cc1` (stereo not given in full), the z-score in assay [1] was 0.386 (inactive); in assay [3], 1.62 (inactive); in [4], 0.753 (inactive); in [5], 1.94 (inactive); in [6], 0.702 (inactive); in assay [7], 0.461. For the same molecule, the z-score was -3.21 (inactive) in assay [8], -1.73 (inactive) in [9] and -1.49 in [10]. The molecule further showed a composite z-score in assay [2] of -0.0818.

With `COc1cc(NN2C(C(O)C3CCCCC3)C=CC3C(=O)N(C)C(=O)C32)cc(OC)c1OC` (stereo not given), the z-score was -1.27 (inactive) in assay [1]; 0.713 (inactive) in [3]; 0.608 (inactive) in assay [4]; 0.917 (inactive) in [5]; 1.34 (inactive) in [6]; -0.723 in assay [7]. The z-score in assay [8] is -0.904 (inactive); in assay [9] it was -2.73 (inactive); in assay [10], -1.7. The molecule also showed a composite z-score in assay [2] of 0.949.

For `COc1ccc([Si](C)(C)[C@H]2[C@H](CCO)O[C@@]3(C(=O)N(Cc4ccccc4)c4ccc(N5C(=O)c6ccccc6Oc6ccccc65)cc43)[C@@H]2C)cc1`, the z-score was 0.503 (inactive) in assay [1]; 3.46 (inactive) in assay [3]; 1.45 (inactive) in [4]; 0.354 (inactive) in [5]; 1.19 (inactive) in [6]; 0.314 in [7]. Further, the z-score is -1.35 (inactive) in assay [8], 1.42 (inactive) in assay [9] and 0.269 in [10]. Moreover, in assay [2], the composite z-score was found to be 0.121.

On to `[N-]=[N+]=Nc1ccccc1C[C@]1(C(=O)NCc2ccccc2)COC(c2ccc(OCCCO)cc2)=N1`, for which the z-score in [1] was 0.325 (inactive); in [3] it was 30.8 (active); in [4] it was 30.8 (active); in assay [5], 3.25 (inactive); in [6], 3.49 (inactive); in assay [7] it was -0.351. Further, the z-score in [8] is -3.07 (inactive); in assay [9], -1.03 (inactive); in assay [10], -1.91. The composite z-score in assay [2] is -0.442.

Consider `CC1(C)C(=O)C(c2ccccc2)=C2CN3C(=O)N(CCc4ccccc4)C(=O)C3(Cc3ccc(C(F)(F)F)cc3)C=C21` (stereo not given), for which the z-score in assay [1] is -2.21 (inactive); in [3], 0.582 (inactive); in [4] it was 0.316 (inactive); in assay [5], 0.482 (inactive); in [6], 0.668 (inactive); in [7] it was 0.0875. The z-score was -0.462 (inactive) in assay [8], -1.68 (inactive) in [9] and -0.494 in [10]. In addition, the composite z-score in assay [2] is 0.349.

Turning to `CN(C)C(=O)[C@@]1(Cc2ccccc2)COC(c2ccc(OCCCO)cc2)=N1`, the z-score is 1.54 (inactive) in [1]; 20.9 (active) in [3]; 3.73 (inactive) in assay [4]; 2.46 (inactive) in [5]; 1.09 (inactive) in [6]; 0.0912 in [7]. Further, the z-score in assay [8] is -1.26 (inactive); in assay [9], 0.108 (inactive); in assay [10], -1.21. Moreover, in [2], the composite z-score was -0.57.

For the molecule `COC(=O)[C@@]1(Cc2ccc(F)cc2)[C@H]2c3cc(C(=O)N4CCCC4)n(C)c3C[C@H]2CN1C(=O)c1ccccc1`, the z-score in assay [1] was -0.327 (inactive); in [3], 2.59 (inactive); in assay [4], 0.107 (inactive); in [5], -0.105 (inactive); in [6], 0.47 (inactive); in [7], 0.305. Also, the z-score in [8] was 0.282 (inactive); in assay [9] it was -0.466 (inactive); in assay [10], -0.565. This molecule showed a composite z-score in [2] of 0.603.

As for `CCCNC(=O)[C@@]1(C)c2ccccc2C(=O)N(Cc2ccccc2)[C@H]1c1ccc(CO)cc1`, the z-score in [1] is 1.3 (inactive); in [3] it was 3.35 (inactive); in [4] it was 0.505 (inactive); in [5], 0.231 (inactive); in assay [6] it was 0.157 (inactive); in assay [7], 0.0612. In addition, the z-score was -0.703 (inactive) in assay [8], -0.0486 (inactive) in assay [9] and 0.885 in assay [10]. Further, the composite z-score in assay [2] was 0.594.
